# Data published in PubChem BioAssay (Tox21).
# Results filed as inconclusive are left out. Where a call stands in place of a potency, no number is given. Active and inactive are the calls of the source. Unless noted, the call rests on the fitted dose curve; in most records, active means well fitted curve in the direction sought with a large enough effect in the repeat runs; inconclusive means weak or mixed curves; inactive means no such curve, though single readings can be large; an effect the other way counts as inactive or inconclusive.
# Tests used:
# [1] = qHTS assay to identify small molecule agonists of the sonic hedgehog signaling (Shh) pathway (AID 1259368; calls by dose curve;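 further: NIH/3T3-derived 3T3Gli1-Luc cells carrying a stable Gli1-driven firefly luciferase reporter; series mostly up to about 92 µM; nearly all actives have a fitted effect of over 15% in size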)
# How it was run: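 Luminescent signal was taken as a measure of Gli1-controlled luciferase expression in stably transfected NIH/3T3-derived cells that had been treated for 24 hr with compounds delivered in DMSO.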
# [2] = qHTS assay to identify small molecule antagonists of the sonic hedgehog signaling (Shh) pathway (AID 1259369; calls by dose curve; further: nearly all actives have a fitted effect of over 45% in size)
# How it was run: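 Screening used 3T3Gli1-Luc cells at 2,000 per well, compounds delivered in DMSO, and conditioned medium as agonist stimulus; plates incubated 24hr at 37 C and 5% CO2 before a 30min luciferase step.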
# [3] = qHTS assay to identify small molecule agonists of the androgen receptor (AR) signaling pathway in the presence of an antagonist - cell viability counter screen (AID 1259379);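 further: MDA-kb2 human breast cancer cells carrying an MMTV luciferase reporter; series mostly up to about 92 µM; nearly all actives have a fitted effect of over 25% in size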
# How it was run: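 In MDA-kb2 cells (human breast carcinoma, MMTV-luciferase), compounds at 15 concentrations plus 3.0uM nilutamide; 16 hr, 37C, 0% CO2; CellTiter-Fluor fluorescence read for viability.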
# [4] = qHTS assay to identify small molecule agonists of the estrogen receptor beta (ER-beta) signaling pathway - cell viability counter screen (AID 1259380); further: nearly all actives have a fitted effect of over 30% in size
# How it was run: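 Viability of ER-beta-UAS-bla HEK293T cells was determined by CellTiter-Glo luminescence following 16 hr treatment with test compounds at 37C.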
# [5] = qHTS assay to identify small molecule antagonists of the estrogen receptor beta (ER-beta) signaling pathway - cell viability counter screen (AID 1259382); further: series mostly up to about 92 µM; nearly all actives have a fitted effect of over 55% in size
# How it was run: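 Tox21 10K library tested in qHTS format on ER-beta-bla HEK293T cells stimulated with 1nM E2; 16 hr treatment at 37C. Same-well CellTiter-Glo luminescence served as the cell viability measure.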
# [6] = target: Estrogen receptor (Homo sapiens) (UniProt P03372); assay: qHTS assay to identify small molecule agonists of the estrogen receptor alpha (ER-alpha) signaling pathway in the presence of an antagonist (AID 1259383; calls by dose curve; further: top concentration of the series differs between compounds; nearly all actives have a fitted effect of over 15% in size)
# Estrogen receptor (Homo sapiens), sequence (P03372 whole entry, looked up): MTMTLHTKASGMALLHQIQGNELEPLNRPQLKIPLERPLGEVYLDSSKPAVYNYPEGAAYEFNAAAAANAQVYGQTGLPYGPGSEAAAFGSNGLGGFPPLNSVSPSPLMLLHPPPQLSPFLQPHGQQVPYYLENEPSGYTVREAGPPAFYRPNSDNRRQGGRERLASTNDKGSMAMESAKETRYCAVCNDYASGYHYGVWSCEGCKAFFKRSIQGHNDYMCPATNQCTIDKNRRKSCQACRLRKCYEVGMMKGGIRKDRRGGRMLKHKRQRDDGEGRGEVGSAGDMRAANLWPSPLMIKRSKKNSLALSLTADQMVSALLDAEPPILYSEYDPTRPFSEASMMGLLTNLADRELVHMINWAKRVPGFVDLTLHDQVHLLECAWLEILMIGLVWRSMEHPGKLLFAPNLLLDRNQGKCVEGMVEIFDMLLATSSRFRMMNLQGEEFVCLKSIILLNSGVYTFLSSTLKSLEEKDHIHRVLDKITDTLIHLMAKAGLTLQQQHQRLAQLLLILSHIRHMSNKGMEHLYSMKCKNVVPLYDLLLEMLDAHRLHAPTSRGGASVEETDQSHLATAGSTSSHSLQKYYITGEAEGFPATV
# How it was run: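 In VM7Luc4E2 cells, 4,000 per well, compounds at 15 concentrations were co-incubated 22hr at 37C with 10.0nM final ICI-182,780. Luminescence from the stably transfected 4×ERE-luciferase reporter was recorded 30min after ONE-Glo addition.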
# [7] = target: Progesterone receptor (Homo sapiens) (UniProt P06401); assay: qHTS assay to identify small molecule agonists of the progesterone receptor (PR) signaling pathway (AID 1346784; calls by dose curve; further: nearly all actives have a fitted effect of over 30% in size)
# Progesterone receptor (Homo sapiens), sequence (P06401 whole entry, looked up): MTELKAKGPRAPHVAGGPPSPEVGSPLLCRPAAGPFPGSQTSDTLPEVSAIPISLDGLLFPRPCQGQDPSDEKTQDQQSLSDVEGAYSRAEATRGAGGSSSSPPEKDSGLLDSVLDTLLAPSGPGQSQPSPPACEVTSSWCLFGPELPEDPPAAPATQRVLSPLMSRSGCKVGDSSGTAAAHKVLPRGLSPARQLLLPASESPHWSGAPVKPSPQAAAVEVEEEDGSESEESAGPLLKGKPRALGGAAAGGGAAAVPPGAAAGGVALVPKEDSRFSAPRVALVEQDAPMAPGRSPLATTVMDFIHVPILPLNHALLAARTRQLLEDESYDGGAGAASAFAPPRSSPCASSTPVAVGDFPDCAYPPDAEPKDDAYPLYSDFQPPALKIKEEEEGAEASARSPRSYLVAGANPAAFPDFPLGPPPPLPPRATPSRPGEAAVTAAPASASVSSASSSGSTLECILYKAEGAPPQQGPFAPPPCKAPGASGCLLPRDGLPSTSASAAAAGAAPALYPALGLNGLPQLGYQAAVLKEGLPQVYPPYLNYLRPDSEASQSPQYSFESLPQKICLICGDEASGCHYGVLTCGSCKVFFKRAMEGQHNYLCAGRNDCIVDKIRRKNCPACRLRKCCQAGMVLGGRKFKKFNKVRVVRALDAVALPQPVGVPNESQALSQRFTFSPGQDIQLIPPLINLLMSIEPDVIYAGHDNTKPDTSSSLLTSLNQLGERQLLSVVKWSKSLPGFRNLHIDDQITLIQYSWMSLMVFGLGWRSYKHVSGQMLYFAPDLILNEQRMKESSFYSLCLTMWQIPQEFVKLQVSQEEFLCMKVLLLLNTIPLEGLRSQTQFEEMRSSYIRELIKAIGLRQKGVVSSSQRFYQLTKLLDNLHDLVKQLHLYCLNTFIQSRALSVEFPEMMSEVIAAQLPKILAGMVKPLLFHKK
# How it was run: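 Fluorescence from LiveBLAzer B/G FRET substrate cleavage (2 hr, RT) reported PR activation in PR-UAS-bla HEK 293T cells treated 16 hr at 37C/5% CO2 with compounds; medium contained 2% charcoal-stripped FBS.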
# [8] = target: Progesterone receptor (Homo sapiens) (UniProt P06401); assay: qHTS assay to identify small molecule antagonists of the progesterone receptor (PR) signaling pathway (AID 1346795; active means well fitted inhibition curve with a large enough effect in the signal ratio in the repeat runs, not every such curve was filed as active; the % refers to the signal ratio)
# How it was run: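 Fluorescence intensity measured 2 hr after adding beta-lactamase FRET substrate to PR-UAS-bla HEK293T cells that had been co-treated 16 hr with compound and 1 nM R5020 (final concentration) in 2% charcoal-stripped FBS.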
# [9] = qHTS assay to identify small molecule antagonists of the progesterone receptor (PR) signaling pathway - cell viability counter screen (AID 1346798); further: nearly all actives have a fitted effect of over 50% in size; further: potency means the concentration at half of the fitted maximal effect
# How it was run: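 CellTiter-Glo luminescence; PR-UAS-bla HEK293T, 3,000 cells/well; compound + R5020, 16 hr, 37C/5% CO2; 30 min RT before read.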
# [10] = qHTS assay to identify small molecule agonists of the progesterone receptor (PR) signaling pathway - cell viability counter screen (AID 1346799; calls by dose curve; further: nearly all actives have a fitted effect of over 45% in size; further: potency means the concentration at half of the fitted maximal effect)
# How it was run: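 In parallel with the beta-lactamase readout, cytotoxicity toward PR-UAS-bla HEK293T cells was measured by CellTiter-Glo luminescence following 16 hr compound incubation in 2% charcoal-stripped FBS medium.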
# [11] = qHTS assay to identify small molecule antagonists of the TGF-beta/Smad signaling pathway - cell viability counter screen (AID 1346824); further: nearly all actives have a fitted effect of over 50% in size
# How it was run: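 SBE-bla HEK 293T cells, incubated overnight, then compound plus 0.25 ng/mL TGF-beta1 (stock added) for 5 hr at 37 C. Viability was read in the same wells by CellTiter-Glo luminescence after 30 min at room temperature.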
# [12] = qHTS assay to identify small molecule agonists of the TGF-beta/Smad signaling pathway - cell viability counter screen (AID 1346829); further: top concentration of the series differs between compounds; nearly all actives have a fitted effect of over 45% in size
# How it was run: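 Cytotoxicity counter screen: CellTiter-Glo luminescence (30 min, room temperature) measured in the SBE-bla HEK 293T reporter wells after 5 hr compound treatment at 37 C and the 2 hr substrate step.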
# [13] = qHTS assay to identify small molecule agonists of the TGF-beta/Smad signaling pathway (AID 1346859; active means well fitted activation curve with a large enough effect in the signal ratio in the repeat runs, not every such curve was filed as active; the % refers to the signal ratio; further: series mostly up to about 77 µM)
# How it was run: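 After overnight seeding, SBE-bla HEK 293T cells are dosed with compounds in DMSO and kept 5 hr at 37 C, 5% CO2. LiveBLAzer-type FRET substrate is then applied for 2 hr at room temperature.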
# [14] = target: Thyrotropin receptor (Homo sapiens) (UniProt P16473); assay: qHTS assay to identify small molecule antagonists of the thyroid stimulating hormone receptor (TSHR) signaling pathway (AID 1259385; calls by dose curve; further: nearly all actives have a fitted effect of over 20% in size)
# Thyrotropin receptor (Homo sapiens), sequence (P16473 whole entry, looked up): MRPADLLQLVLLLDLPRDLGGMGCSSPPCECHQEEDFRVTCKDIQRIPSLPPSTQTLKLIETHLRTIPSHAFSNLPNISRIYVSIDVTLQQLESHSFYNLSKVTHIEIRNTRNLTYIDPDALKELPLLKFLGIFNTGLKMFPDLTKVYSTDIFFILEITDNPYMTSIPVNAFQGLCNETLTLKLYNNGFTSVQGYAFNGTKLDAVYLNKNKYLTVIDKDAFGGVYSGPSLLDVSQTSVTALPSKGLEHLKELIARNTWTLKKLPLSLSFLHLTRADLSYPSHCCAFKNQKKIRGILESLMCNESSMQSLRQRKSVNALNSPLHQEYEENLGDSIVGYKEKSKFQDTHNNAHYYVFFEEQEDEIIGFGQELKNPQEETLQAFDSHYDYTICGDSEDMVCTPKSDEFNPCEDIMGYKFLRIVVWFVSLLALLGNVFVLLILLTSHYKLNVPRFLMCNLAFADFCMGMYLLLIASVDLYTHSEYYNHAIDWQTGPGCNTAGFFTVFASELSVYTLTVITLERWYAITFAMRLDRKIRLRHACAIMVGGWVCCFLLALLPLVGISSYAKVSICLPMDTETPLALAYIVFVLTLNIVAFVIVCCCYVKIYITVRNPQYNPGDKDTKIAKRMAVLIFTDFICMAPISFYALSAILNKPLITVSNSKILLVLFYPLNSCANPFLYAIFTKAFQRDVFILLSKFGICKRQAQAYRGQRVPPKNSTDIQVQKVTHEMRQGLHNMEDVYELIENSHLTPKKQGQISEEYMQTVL
# How it was run: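 TSHR-HEK293 cells (800/well) plated 18 h, then compounds with Ro20-1724 and TSH at 1.5 ng/mL final, 30 min at room temperature. cAMP quantified by HTRF (cAMP-d2/anti-cAMP-cryptate, 1 h); 15 concentrations in triplicate.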
# [15] = qHTS assay to identify small molecule agonists of the estrogen receptor alpha (ER-alpha) signaling pathway in the presence of an antagonist - cell viability counter screen (AID 1259386);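 further: series mostly up to about 92 µM; cells exposed to compounds for 22 h at 37 °C before the viability read; nearly all actives have a fitted effect of over 30% in size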
# How it was run: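 Fluorescent CellTiter-Fluor viability signal from VM7Luc4E2 cells, with the reagent added during the final hour of a 22hr compound exposure at 37C in the presence of 10.0nM ICI-182,780.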
# [16] = target: Thyrotropin-releasing hormone receptor (Homo sapiens) (UniProt P34981); assay: qHTS assay to identify small molecule antagonists of the thyrotropin-releasing hormone receptor (TRHR) signaling pathway (AID 1346877; active means well fitted inhibition curve with a large enough effect in the repeat runs, not every such curve was filed as active; further: series mostly up to about 51 µM)
# Thyrotropin-releasing hormone receptor (Homo sapiens), sequence (P34981 whole entry, looked up): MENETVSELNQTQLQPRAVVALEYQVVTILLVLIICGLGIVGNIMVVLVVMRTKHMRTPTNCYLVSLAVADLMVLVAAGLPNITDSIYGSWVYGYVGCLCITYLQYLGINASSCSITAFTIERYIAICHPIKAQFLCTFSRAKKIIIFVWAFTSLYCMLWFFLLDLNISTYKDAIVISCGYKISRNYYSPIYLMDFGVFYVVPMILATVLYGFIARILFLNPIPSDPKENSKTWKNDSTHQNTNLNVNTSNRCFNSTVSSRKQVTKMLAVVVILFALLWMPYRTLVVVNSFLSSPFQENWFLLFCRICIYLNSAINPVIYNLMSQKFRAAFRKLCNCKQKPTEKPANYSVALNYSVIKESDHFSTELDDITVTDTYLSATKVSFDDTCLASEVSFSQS
# How it was run: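 In this cell-based calcium flux format, HEK293 cells expressing TRHR received test compound for 5 min before the agonist TRH (1 nM final). Dye loading lasted 2 h at 37 °C.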
# [17] = qHTS assay to identify small molecule agonists or antagonists of the thyroid stimulating hormone receptor (TSHR) signaling pathway - wild type cell line counter screen (AID 1259384; calls by dose curve)
# How it was run: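 Wild-type Hek293 cells, 800/well, 18 h at 37C, then compound with Ro20-1724 for 30 min RT. cAMP by HTRF (cAMP-d2/anti-cAMP cryptate), 1 h RT, fluorescence read. 15 concentrations, triplicates.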
# [18] = target: Estrogen receptor beta (Homo sapiens) (UniProt Q92731); assay: qHTS assay to identify small molecule agonists of the estrogen receptor beta (ER-beta) signaling pathway (AID 1259377; active means well fitted activation curve with a large enough effect in the signal ratio in the repeat runs, not every such curve was filed as active; the % refers to the signal ratio; further: potency means the concentration at half of the fitted maximal effect)
# Estrogen receptor beta (Homo sapiens), sequence (Q92731 whole entry, looked up): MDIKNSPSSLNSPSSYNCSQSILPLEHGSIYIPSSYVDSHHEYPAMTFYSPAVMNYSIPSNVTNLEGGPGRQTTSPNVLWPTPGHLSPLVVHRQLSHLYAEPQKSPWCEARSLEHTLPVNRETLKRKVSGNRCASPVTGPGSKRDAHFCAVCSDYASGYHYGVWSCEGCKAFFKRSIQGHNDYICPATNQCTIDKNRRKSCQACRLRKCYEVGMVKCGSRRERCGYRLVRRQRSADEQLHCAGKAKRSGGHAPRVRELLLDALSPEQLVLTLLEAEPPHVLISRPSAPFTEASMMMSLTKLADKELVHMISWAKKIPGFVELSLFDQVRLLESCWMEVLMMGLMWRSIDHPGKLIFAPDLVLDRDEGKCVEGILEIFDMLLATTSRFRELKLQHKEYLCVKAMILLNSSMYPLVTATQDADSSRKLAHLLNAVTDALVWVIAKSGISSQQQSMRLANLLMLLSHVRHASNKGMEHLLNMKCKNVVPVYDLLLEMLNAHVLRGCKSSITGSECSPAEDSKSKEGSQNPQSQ
# How it was run: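 qHTS in ER-beta-UAS-bla HEK293T cells: 6 hr settling, then 16 hr compound at 37C, then LiveBLAzer substrate 2 h at RT before fluorescence reading.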
# [19] = target: Estrogen receptor beta (Homo sapiens) (UniProt Q92731); assay: qHTS assay to identify small molecule antagonists of the estrogen receptor beta (ER-beta) signaling pathway (AID 1259378; active means well fitted inhibition curve with a large enough effect in the signal ratio in the repeat runs, not every such curve was filed as active; the % refers to the signal ratio)
# How it was run: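 ER-beta-UAS-bla HEK293T cells in 2% charcoal-stripped FBS medium treated with compound plus 1nM final 17-beta-estradiol for 16 hr at 37C. Beta-lactamase reporter read by FRET substrate fluorescence after 2 hours at room temperature.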
# [20] = target: Androgen receptor (Homo sapiens) (UniProt P10275); assay: qHTS assay to identify small molecule agonists of the androgen receptor (AR) signaling pathway in the presence of an antagonist (AID 1259381; calls by dose curve; further: nearly all actives have a fitted effect of over 15% in size)
# Androgen receptor (Homo sapiens), sequence (P10275 whole entry, looked up): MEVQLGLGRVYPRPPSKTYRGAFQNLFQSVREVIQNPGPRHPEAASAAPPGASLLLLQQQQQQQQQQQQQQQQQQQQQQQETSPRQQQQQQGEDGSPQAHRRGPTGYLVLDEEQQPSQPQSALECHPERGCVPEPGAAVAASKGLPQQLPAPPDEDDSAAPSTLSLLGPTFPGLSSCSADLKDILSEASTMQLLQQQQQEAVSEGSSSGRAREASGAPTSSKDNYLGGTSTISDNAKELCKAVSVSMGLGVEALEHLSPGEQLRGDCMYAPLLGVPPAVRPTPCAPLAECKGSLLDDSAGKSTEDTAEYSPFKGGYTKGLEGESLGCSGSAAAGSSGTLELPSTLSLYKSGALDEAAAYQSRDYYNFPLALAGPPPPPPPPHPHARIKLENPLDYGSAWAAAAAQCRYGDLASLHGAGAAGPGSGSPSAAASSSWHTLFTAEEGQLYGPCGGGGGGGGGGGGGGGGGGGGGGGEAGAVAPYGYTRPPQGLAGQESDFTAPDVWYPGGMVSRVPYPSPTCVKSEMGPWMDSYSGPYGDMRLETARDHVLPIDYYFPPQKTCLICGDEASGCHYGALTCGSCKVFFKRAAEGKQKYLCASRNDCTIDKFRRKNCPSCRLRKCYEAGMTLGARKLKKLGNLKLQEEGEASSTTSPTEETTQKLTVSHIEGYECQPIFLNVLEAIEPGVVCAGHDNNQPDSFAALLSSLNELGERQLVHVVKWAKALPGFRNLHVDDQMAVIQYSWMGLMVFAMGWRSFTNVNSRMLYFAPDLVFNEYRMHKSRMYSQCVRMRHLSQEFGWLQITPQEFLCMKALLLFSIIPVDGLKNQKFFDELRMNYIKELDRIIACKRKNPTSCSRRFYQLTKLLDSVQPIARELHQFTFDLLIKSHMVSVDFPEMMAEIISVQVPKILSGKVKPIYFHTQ
# How it was run: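 Here, 15-concentration compound series were pin-transferred onto MDA-kb2 MMTV-luciferase cells already dosed with nilutamide (3.0uM final). After 16hr at 37C, ONE-Glo was added and luminescence read 30min later at room temperature.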
SMILES,outcome [1],Potency [2],Potency [3],Potency [4],outcome [5],outcome [6],Potency [7],Potency [8],Potency [9],Potency [10],outcome [11],outcome [12],outcome [13],outcome [14],Potency [15],outcome [16],outcome [17],Potency [18],outcome [19],Potency [20]
C=C(C)C(=O)OCc1ccccc1,inactive,inactive,inactive,inactive,inactive,inactive,inactive,inactive,30.6 µM (active),48.6 µM (active),inactive,inactive,inactive,–,–,–,–,–,–,–
CCCCNc1ccc(C(=O)OCCN(C)C)cc1,inactive,inactive,inactive,inactive,inactive,–,inactive,inactive,inactive,inactive,inactive,inactive,inactive,inactive,inactive,inactive,–,–,–,–
CC(=O)c1sc(C)nc1C,inactive,inactive,inactive,inactive,–,–,inactive,inactive,inactive,inactive,inactive,inactive,inactive,inactive,–,inactive,inactive,–,–,–
CC(=C(CCOC(=O)C(C)C)SSC(CCOC(=O)C(C)C)=C(C)N(C=O)Cc1cnc(C)nc1N)N(C=O)Cc1cnc(C)nc1N,inactive,–,inactive,inactive,inactive,inactive,inactive,inactive,inactive,–,inactive,inactive,inactive,inactive,–,inactive,inactive,inactive,–,–
CCOC(=O)c1ccc(OC(=O)CCCCCN=C(N)N)cc1,inactive,inactive,inactive,–,–,inactive,inactive,inactive,inactive,inactive,inactive,inactive,inactive,inactive,inactive,inactive,inactive,–,–,–
C[C@@H]1O[C@@H](O[C@@H]2[C@@H](O)[C@H](OCCc3ccc(O)c(O)c3)O[C@H](CO[C@@H]3O[C@H](CO)[C@@H](O)[C@H](O)[C@H]3O)[C@H]2OC(=O)/C=C/c2ccc(O)c(O)c2)[C@H](O)[C@H](O)[C@H]1O,inactive,inactive,–,inactive,inactive,–,–,–,inactive,inactive,inactive,inactive,inactive,inactive,–,inactive,–,–,–,–
C=C(C)C(=O)OCCNC(C)(C)C,inactive,inactive,inactive,inactive,–,–,inactive,–,–,–,inactive,inactive,inactive,inactive,inactive,inactive,–,–,–,–
BrCCCCCBr,inactive,–,inactive,inactive,inactive,inactive,inactive,inactive,inactive,inactive,inactive,inactive,inactive,inactive,inactive,inactive,–,inactive,inactive,–
O=C(c1ccc(O)cc1)c1ccc(O)c(O)c1O,inactive,–,–,inactive,inactive,–,inactive,–,inactive,inactive,inactive,inactive,inactive,–,–,inactive,–,15.4 µM (active),–,–
O=C1c2ccccc2C(=O)N1CCl,inactive,–,inactive,inactive,inactive,inactive,inactive,inactive,inactive,inactive,inactive,inactive,inactive,–,inactive,inactive,–,–,–,inactive
Cc1cccc2nccnc12,inactive,–,inactive,inactive,inactive,inactive,inactive,inactive,inactive,–,inactive,inactive,inactive,inactive,inactive,inactive,inactive,inactive,–,–
COc1cc2c(cc1OC)[C@@H]1CC(=O)[C@@H](CC(C)C)CN1CC2,inactive,–,inactive,inactive,inactive,inactive,inactive,inactive,inactive,–,inactive,inactive,–,inactive,inactive,inactive,inactive,inactive,–,–
CCCCCCCCCCl,inactive,–,inactive,inactive,inactive,–,inactive,inactive,inactive,inactive,inactive,inactive,inactive,inactive,–,inactive,–,inactive,inactive,–
COc1ccc(C2CNC(=O)C2)cc1OC1CCCC1 (centres undefined),inactive,–,inactive,inactive,inactive,–,inactive,inactive,inactive,–,inactive,inactive,inactive,inactive,inactive,inactive,inactive,inactive,inactive,–
O=C1O[C@@H]2[C@@H](O)[C@H](O)O[C@@H]2[C@H]1O,inactive,–,inactive,inactive,–,inactive,inactive,inactive,inactive,inactive,inactive,inactive,inactive,inactive,inactive,inactive,inactive,inactive,inactive,–
O=C1c2cccc3c2[C@H](CCC3)CN1[C@@H]1CN2CCC1CC2,inactive,–,inactive,–,–,inactive,inactive,–,–,–,inactive,inactive,inactive,inactive,–,inactive,inactive,–,–,–
O=C(O)C(=O)Cc1ccccc1,inactive,–,inactive,inactive,inactive,inactive,inactive,inactive,inactive,inactive,inactive,inactive,inactive,inactive,inactive,inactive,inactive,inactive,inactive,inactive
COP(=O)(OC)OC(c1ccc(Cl)cc1)P(=O)(OC)OC (centres undefined),inactive,–,inactive,inactive,inactive,inactive,inactive,inactive,inactive,inactive,inactive,inactive,inactive,inactive,inactive,inactive,inactive,–,–,–
NCCN1CCOCC1,inactive,–,inactive,inactive,–,–,inactive,inactive,inactive,–,inactive,inactive,–,inactive,–,inactive,inactive,inactive,inactive,–
